Measurements: the supplement of paper PMC13380429
Structures can show the parent of a compound that is named as a salt. Unmarked numbers belong to inactive results.

Each molecule was assayed on Vero E6 infected with SARS-CoV-2 (assay: inhibition of SARS-CoV-2 cytopathic effect; higher = more antiviral protection, active = above 15). Conditions: 1 nM; 48 h.

| Compound | inhibition of SARS-CoV-2 cytopathic effect [%] |
| --- | --- |
| CCOC(=O)Nc1ccc2c(c1)N(C(=O)CCN(CC)CC)c1ccccc1S2 [ethacizin] | -5.42 |
| OCc1cncc(F)c1 [5-fluoro-3-pyridyl-methanol] | -1.88 |
| Cc1ncc(CO)c(CO)c1O [pyridoxine] | -15.8 |
| Oc1ccc(CC2NCCc3cc(O)c(O)cc32)cc1 (stereo not given) [higenamine] | 1.31 |
| Cc1c(C)c(NCC(=O)N(C)C2CCN(Cc3ccc(C(N)=O)cc3)CC2)c(C)c(C)c1N | -0.43 |
| COc1cccc(Nc2c(C(N)=O)cnc3c(C)cc(S(=O)(=O)c4cccc(C(=O)N(C)C)c4)cc23)c1 | 1.19 |
| CCNC(C)CN1CCc2c(c(=O)oc3ccccc23)C1 (stereo not given) | -2.32 |
| Cc1c(C)c2c(c(C)c1O)CCC(C)(C(=O)O)O2 (stereo not given) [trolox] | 4.59 |
| COc1cccc2c1c(O)c(C(=O)N(C)c1ccc(C(F)(F)F)cc1)c(=O)n2C [tasquinimod] | 1.2 |
| CC[N+](CC)(CC)CCOc1cccc(OCC[N+](CC)(CC)CC)c1OCC[N+](CC)(CC)CC [gallamine-triethiodide] | 0.22 |
| C#Cc1cccc(Nc2ncnc3cc4c(cc23)OCCOCCOCCO4)c1 [icotinib] | 1.1 |
| C[C@]12CC[C@@H](O)C[C@H]1CC[C@@H]1[C@@H]2CC[C@]2(C)C(=O)CC[C@@H]12 [3-alpha-hydroxy-5-beta-androstan-17-one] | -1.07 |
| C[C@]12CC[C@@H]3c4ccc(O)cc4CC[C@H]3[C@@H]1CCC2=O [estrone] | 1.09 |
| COC[C@@H](NC(C)=O)C(=O)NCc1ccccc1 [Lacosamide] | -11.7 |
| COC(=O)C[C@](O)(CCCC(C)(C)O)C(=O)O[C@@H]1C(OC)=C[C@]23CCCN2CCc2cc4c(cc2[C@H]13)OCO4 [homoharringtonine] | 1.04 |
| O=C1OC2(c3ccccc31)c1cc(I)c(O)c(I)c1Oc1c2cc(I)c(O)c1I [erythrosine] | -2.4 |
| Nc1ccc(S(=O)(=O)Nc2ccnn2-c2ccccc2)cc1 [sulfaphenazole] | 2 |
| CNc1ncc2cc(-c3cc(NC(=O)NCCC(C)(C)C)c(F)cc3C)c(C)nc2n1 | 0.87 |
| COc1ccc2[nH]c3c(-c4cccc5ccccc45)nccc3c2c1 | -2.63 |
| CO/N=C1\CN(c2nc3c(cc2F)c(=O)c(C(=O)O)cn3C2CC2)CC1CN (stereo not given) [gemifloxacin] | -4.74 |

| Compound | inhibition of SARS-CoV-2 cytopathic effect [%] |
| --- | --- |
| CCN(Cc1ccncc1)C(=O)C(CO)c1ccccc1 (stereo not given) [tropicamide] | 2.76 |
| CC1(C)S[C@@H]2[C@H](NC(=O)[C@H](NC(=O)N3CCNC3=O)c3ccccc3)C(=O)N2[C@H]1C(=O)O [azlocillin] | -1.64 |
| C[C@@H]1C[C@H]2[C@@H]3C[C@H](F)C4=CC(=O)C=C[C@]4(C)[C@@]3(Cl)[C@@H](O)C[C@]2(C)[C@H]1C(=O)COC(=O)C(C)(C)C [clocortolone-pivalate] | 0.49 |
| CN1CCN(c2cc(-c3ccccc3)nc(N)n2)CC1 | 2.02 |
| C[C@]12CC[C@H](O)C[C@H]1CC[C@@H]1[C@@H]2C[C@@H](O)[C@]2(C)[C@@H](C3=CC(=O)OC3)CC[C@]12O [digoxigenin] | -0.69 |
| CCOc1cc(C(C)(C)C)ccc1C1=N[C@@](C)(c2ccc(Cl)cc2)[C@@](C)(c2ccc(Cl)cc2)N1C(=O)N1CCN(CCCS(C)(=O)=O)CC1 | -1.23 |
| Cc1cc(/C=C/C#N)cc(C)c1Nc1ccnc(Nc2ccc(C#N)cc2)n1 [rilpivirine] | 0.35 |
| N[C@@H]1CCCN(c2c(/C=C3\SC(=O)NC3=O)cccc2-c2ccccc2)C1 | 3.5 |
| CO/N=C(\C(=O)N[C@@H]1C(=O)N2C(C(=O)O)=C(Cn3ccc(=N)n3CCO)CS[C@H]12)c1csc(N)n1 [Cefoselis sulfate] | 0.33 |
| CC(C)(C)NCc1cc(Nc2ccnc3cc(Cl)ccc23)c2c(c1O)CCCC2 [naphthoquine-phosphate] | -1.58 |
| CC(C)(COP(=O)(O)OP(=O)(O)OC[C@H]1O[C@@H](n2cnc3c(N)ncnc32)[C@H](O)[C@@H]1OP(=O)(O)O)[C@@H](O)C(=O)NCCC(=O)NCCS [coenzyme-A] | -2.14 |
| O=C(Nc1cccc(Cl)c1)c1ccccn1 | 0.86 |
| CCCC(O)C(CC)CO (stereo not given) [2-ethyl-1,3-hexanediol] | 4.92 |
| Nc1nc(/C(=C/CC(=O)O)C(=O)N[C@@H]2C(=O)N3C(C(=O)O)=CCS[C@H]23)cs1 [ceftibuten] | 0.43 |
| CN(C)CC[C@@H](c1ccc(Cl)cc1)c1ccccn1 [chlorphenamine] | 0.315 |
| CCOC(=O)N1CSC[C@H]1C(=O)O [telmesteine] | 1.96 |
| Cc1cccc(-c2n[nH]cc2-c2ccc(F)c(-c3cnn(CCO)c3)c2)n1 | 3.99 |
| C[C@H](CCC(=O)O)[C@H]1CC[C@H]2[C@@H]3C[C@H](O)[C@@H]4C[C@H](O)CC[C@]4(C)[C@H]3CC[C@]12C [Hyodeoxycholic acid (HDCA)] | -1.55 |
| CO/N=C(\C(=O)N[C@@H]1C(=O)N2C(C(=O)O)=C(CSc3nc(=O)c(O)nn3C)CS[C@H]12)c1csc(N)n1 [ceftriaxone] | -1.95 |
| O=C(O)c1ccc(Nc2ncc3c(n2)-c2ccc(Cl)cc2C(c2c(F)cccc2F)=NC3)cc1 | -1.58 |
